According to ChEMBL document CHEMBL5724796, “Tm Shift (DSF) assay results for EUbOPEN Chemogenomics Library” (2024):
Non-standard residues stand in square brackets, D forms with d. Residues, ends and D or L forms follow the SMILES beside them. Nle = CCCC[C@H](N)C(=O)O

Columns and labels:
Conditions in all cases: Compound concentration 20.0 uM
[1] = biological target: Tyrosine-protein kinase ABL1 (Homo sapiens) (UniProt P00519)
[2] = biological target: Bromodomain-containing protein 4 (Homo sapiens) (UniProt O60885)
[3] = biological target: Cyclin-dependent kinase 2 (Homo sapiens) (UniProt P24941)
[4] = biological target: Casein kinase I isoform delta (Homo sapiens) (UniProt P48730)
[5] = biological target: Glycogen synthase kinase-3 beta (Homo sapiens) (UniProt P49841)
[6] = biological target: Mitogen-activated protein kinase 1 (Homo sapiens) (UniProt P28482)
[7] = biological target: T1, Aurora kinase A (Homo sapiens) (UniProt O14965)
T1 sequence (whole entry): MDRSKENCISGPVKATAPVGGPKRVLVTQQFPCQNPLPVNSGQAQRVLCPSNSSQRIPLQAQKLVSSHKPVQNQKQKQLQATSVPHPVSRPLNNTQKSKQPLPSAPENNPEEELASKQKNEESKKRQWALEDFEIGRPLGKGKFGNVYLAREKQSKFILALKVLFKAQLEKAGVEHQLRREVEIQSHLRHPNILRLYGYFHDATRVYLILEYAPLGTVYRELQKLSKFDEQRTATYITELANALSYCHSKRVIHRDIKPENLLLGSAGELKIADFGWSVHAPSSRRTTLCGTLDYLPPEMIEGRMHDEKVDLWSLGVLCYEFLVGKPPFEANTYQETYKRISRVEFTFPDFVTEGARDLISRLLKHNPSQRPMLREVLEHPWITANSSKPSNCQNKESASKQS

[8] = biological target: T2, Transcription intermediary factor 1-alpha (Homo sapiens) (UniProt O15164)
T2 sequence (whole entry): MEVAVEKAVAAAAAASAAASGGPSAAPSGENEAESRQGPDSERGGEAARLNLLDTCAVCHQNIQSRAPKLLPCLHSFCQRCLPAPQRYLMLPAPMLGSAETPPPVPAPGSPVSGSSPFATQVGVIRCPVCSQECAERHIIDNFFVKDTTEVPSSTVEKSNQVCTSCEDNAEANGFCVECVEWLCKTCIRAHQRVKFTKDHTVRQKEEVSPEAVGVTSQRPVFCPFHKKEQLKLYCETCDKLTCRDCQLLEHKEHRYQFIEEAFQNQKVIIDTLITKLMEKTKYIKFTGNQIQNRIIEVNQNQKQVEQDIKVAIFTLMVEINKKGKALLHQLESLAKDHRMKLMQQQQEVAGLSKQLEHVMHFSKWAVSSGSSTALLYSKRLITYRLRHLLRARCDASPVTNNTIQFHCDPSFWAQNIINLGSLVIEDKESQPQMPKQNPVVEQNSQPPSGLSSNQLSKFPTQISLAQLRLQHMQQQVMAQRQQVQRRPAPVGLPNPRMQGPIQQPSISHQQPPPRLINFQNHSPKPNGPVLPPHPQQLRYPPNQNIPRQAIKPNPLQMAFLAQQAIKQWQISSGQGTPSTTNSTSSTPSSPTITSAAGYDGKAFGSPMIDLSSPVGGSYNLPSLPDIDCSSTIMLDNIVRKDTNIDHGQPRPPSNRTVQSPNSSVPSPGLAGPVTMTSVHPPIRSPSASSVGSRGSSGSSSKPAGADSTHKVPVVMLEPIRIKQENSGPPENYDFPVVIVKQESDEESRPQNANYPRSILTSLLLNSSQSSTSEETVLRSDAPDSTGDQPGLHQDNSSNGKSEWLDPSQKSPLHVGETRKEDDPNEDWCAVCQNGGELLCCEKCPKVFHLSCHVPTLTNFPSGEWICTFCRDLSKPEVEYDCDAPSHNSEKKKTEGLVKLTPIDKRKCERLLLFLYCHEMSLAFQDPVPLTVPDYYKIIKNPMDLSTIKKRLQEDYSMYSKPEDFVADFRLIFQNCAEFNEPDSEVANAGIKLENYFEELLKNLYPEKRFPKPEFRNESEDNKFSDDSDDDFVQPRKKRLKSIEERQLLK

Chain of Glycogen synthase kinase-3 beta (Homo sapiens) (P49841 whole entry, looked up): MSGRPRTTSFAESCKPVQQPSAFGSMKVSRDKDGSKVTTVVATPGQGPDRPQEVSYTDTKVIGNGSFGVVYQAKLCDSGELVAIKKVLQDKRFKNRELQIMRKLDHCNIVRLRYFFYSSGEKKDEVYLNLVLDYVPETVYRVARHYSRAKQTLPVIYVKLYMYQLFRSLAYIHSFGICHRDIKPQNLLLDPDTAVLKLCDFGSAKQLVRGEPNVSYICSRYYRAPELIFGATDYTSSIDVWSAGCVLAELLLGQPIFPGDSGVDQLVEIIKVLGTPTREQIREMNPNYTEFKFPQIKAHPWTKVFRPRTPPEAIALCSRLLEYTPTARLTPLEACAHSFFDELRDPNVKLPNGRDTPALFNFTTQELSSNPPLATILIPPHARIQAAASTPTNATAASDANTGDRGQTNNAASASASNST
Chain of Mitogen-activated protein kinase 1 (Homo sapiens) (P28482 whole entry): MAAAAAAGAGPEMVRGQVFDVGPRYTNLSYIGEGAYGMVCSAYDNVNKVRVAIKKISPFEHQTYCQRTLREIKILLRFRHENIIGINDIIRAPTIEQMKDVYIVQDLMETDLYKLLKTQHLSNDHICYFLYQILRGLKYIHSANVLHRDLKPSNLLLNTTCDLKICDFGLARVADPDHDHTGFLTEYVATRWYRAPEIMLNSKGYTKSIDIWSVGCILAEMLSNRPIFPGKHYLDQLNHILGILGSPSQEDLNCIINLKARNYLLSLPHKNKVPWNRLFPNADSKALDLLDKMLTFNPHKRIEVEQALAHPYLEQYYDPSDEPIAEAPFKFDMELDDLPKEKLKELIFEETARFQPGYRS
Chain of Casein kinase I isoform delta (Homo sapiens) (P48730 whole entry, looked up, canonical isoform): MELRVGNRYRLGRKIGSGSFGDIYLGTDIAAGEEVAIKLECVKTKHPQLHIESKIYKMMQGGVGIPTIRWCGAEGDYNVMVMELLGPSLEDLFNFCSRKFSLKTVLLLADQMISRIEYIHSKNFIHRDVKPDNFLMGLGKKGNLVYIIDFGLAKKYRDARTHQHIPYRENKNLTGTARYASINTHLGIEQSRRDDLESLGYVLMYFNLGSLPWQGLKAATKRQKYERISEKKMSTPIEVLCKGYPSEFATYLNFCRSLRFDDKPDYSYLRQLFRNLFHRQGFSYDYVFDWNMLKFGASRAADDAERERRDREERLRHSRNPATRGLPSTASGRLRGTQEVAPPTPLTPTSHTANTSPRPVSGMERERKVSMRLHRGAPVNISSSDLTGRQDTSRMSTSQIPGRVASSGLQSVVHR
Chain of Tyrosine-protein kinase ABL1 (Homo sapiens) (P00519 whole entry): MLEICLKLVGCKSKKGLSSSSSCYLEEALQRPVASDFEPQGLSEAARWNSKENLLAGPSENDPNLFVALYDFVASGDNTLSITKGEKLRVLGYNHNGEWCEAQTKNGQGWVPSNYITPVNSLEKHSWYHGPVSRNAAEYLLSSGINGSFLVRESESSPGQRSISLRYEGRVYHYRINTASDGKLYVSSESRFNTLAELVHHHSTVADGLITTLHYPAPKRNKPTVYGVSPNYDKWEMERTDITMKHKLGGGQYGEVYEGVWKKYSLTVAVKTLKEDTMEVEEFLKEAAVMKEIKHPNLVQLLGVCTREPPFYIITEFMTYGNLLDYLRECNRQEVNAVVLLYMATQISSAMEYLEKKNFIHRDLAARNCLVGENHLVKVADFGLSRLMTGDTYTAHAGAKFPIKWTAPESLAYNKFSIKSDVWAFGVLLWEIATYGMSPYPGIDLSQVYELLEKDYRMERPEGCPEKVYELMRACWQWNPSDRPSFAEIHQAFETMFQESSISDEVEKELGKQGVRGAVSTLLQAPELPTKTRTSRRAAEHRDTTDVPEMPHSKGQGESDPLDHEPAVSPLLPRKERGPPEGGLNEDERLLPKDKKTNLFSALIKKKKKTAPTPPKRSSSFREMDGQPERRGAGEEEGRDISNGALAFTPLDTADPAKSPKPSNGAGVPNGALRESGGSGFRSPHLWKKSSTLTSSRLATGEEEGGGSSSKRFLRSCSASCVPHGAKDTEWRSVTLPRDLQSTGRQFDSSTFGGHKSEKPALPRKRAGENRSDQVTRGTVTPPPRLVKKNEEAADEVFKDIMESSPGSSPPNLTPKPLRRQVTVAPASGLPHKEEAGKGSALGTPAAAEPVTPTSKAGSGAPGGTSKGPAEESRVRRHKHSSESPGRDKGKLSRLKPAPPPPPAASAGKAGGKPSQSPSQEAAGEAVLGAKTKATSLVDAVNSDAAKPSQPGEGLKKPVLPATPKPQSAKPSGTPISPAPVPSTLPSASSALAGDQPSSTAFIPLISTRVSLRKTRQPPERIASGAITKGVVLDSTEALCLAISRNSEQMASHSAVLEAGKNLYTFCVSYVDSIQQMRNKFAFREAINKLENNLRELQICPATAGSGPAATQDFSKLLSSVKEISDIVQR

Compound | ΔTm [1] | ΔTm [2] | ΔTm [3] | ΔTm [4] | ΔTm [5] | ΔTm [6] | ΔTm [7] | ΔTm [8]
O=C(c1ccc2[nH]ccc2c1)N1CCN(S(=O)(=O)c2ccc3[nH]c(=O)oc3c2)CC1 | 0.69 °C | -2.8 °C | -0.68 °C | 0.15 °C | 0 °C | 0.48 °C | -1.69 °C | -0.16 °C
CCC(=O)N[C@H]1CC[C@@H](C(=O)N(C)c2ccc(-c3nc4ccccc4o3)cc2)C1 | 0.54 °C | 0.67 °C | -0.03 °C | 0.1 °C | -0.48 °C | -0.17 °C | -0.05 °C | -0.29 °C
C[C@@H]1CN(c2nccc(Nc3ccc4c(c3)n(CCC(C)(C)O)c(=O)n4C)n2)C[C@H](C)C1(F)F | 1.46 °C | -1.76 °C | 3.21 °C | -0.23 °C | -0.32 °C | -7.23 °C | -2.03 °C | -1.14 °C
CC/C(=C(/CC)c1ccc(O)cc1)c1ccc(O)cc1 | -0.96 °C | -4.78 °C | -5.57 °C | -0.81 °C | -3.54 °C | -12.2 °C | -1.78 °C | 1.49 °C
Cc1cc(C(=O)N2CCN(C3CN(C(=O)c4ccc(-c5ccccc5)cc4)C3)CC2)no1 | 0.78 °C | -2.08 °C | -0.01 °C | 0.33 °C | 0 °C | 0.28 °C | 0 °C | -0.09 °C
CCCC[C@@H](C=O)NC(=O)[C@H](CC(C)C)NC(=O)[C@H](CC(C)C)NC(C)=O (Ac-Leu-Leu-[Nle]-aldehyde) | 0.18 °C | -2.71 °C | 0.09 °C | 0.12 °C | -0.45 °C | 0.06 °C | -1.13 °C | -1.21 °C
Cc1ncsc1-c1ccc(CNC(=O)[C@@H]2C[C@@H](O)CN2C(=O)[C@@H](NC(=O)COCCOCCOc2ccc(-c3ccc4ncnc(Nc5ccc(OCc6cccc(F)c6)c(Cl)c5)c4c3)cc2)C(C)(C)C)cc1 | 2.92 °C | 5.48 °C | 5.97 °C | -3.34 °C | 9.57 °C | -2.89 °C | 7.09 °C | 10.8 °C
CCCCNc1cc(C(=O)O)cc(S(N)(=O)=O)c1Oc1ccccc1 | 0.19 °C | -1.86 °C | -0.19 °C | 0.17 °C | -0.41 °C | 0.13 °C | 0.14 °C | 0.82 °C
CN(CC[C@@H](Oc1ccc(-c2ccccc2)cc1)c1ccc(F)cc1)CC(=O)O | 0.28 °C | -0.22 °C | -0.22 °C | 0.15 °C | -0.98 °C | 0.32 °C | -1.2 °C | 2.77 °C
COc1cc(O)cc(CN2CCc3c(cc(Cn4ccn(C)c4=N)cc3-c3ccc(F)cc3C)C2=O)c1 | 0.41 °C | -3.72 °C | -0.56 °C | -0.83 °C | -0.55 °C | 0.04 °C | -2.93 °C | -1.53 °C
Cc1cc(Cn2c(=O)n(Cc3cnc(C)s3)c(=O)c3cc(S(=O)(=O)NC4(C)CC4)ccc32)n(C)n1 | 0.2 °C | -4.6 °C | 0.24 °C | 0.39 °C | -0.6 °C | 0.1 °C | -3.34 °C | -1.26 °C
Cn1c(NCCN(CCO)CCCc2ccc([N+](=O)[O-])cc2)cc(=O)n(C)c1=O | -0.01 °C | 0.07 °C | 0.08 °C | -0.29 °C | -0.66 °C | 0.09 °C | -1.33 °C | 0.26 °C
COc1cc(C(=O)NCC2(N(C)C)CCCC2)cc(OC)c1OCc1ccccc1 | 0.81 °C | -1.07 °C | 0.36 °C | -0.21 °C | -0.01 °C | 0.38 °C | -0.99 °C | 3.25 °C
COc1cccc(Nc2c(C(N)=O)cnc3c(C)cc(S(=O)(=O)c4cccc(C(=O)N(C)C)c4)cc23)c1 | 0.62 °C | -2.14 °C | 0.36 °C | -0.04 °C | 0.04 °C | 0.14 °C | -0.98 °C | -0.26 °C
Nc1ccccc1NC(=O)CCCCCC(=O)Nc1ccccc1 | 0.27 °C | -2.09 °C | 0.5 °C | 0.04 °C | -0.05 °C | 0.2 °C | -0.94 °C | -0.62 °C
Cc1cc(C(=O)CN2CCC(O)CC2)c(C)n1-c1ccc(C#N)cc1 | 0.11 °C | -2.81 °C | -0.05 °C | -0.34 °C | -0.73 °C | 0.01 °C | -2.48 °C | -1.8 °C
O=C(NO)c1ccc(CN(c2cnccn2)c2cnccn2)cc1 | 0.4 °C | -1.6 °C | -0.02 °C | 0.05 °C | -1.38 °C | -0.44 °C | -0.32 °C | -1.38 °C
c1ccc(Cn2c(-c3ccc(OC[C@H](C4CCNCC4)n4c(-c5ccccc5)nc5ccccc54)cc3)nc3ccccc32)cc1 | -1.84 °C | -6.29 °C | -1.5 °C | -0.34 °C | -3.92 °C | 0 °C | 0 °C | -1.18 °C
O=C(Nc1ccc2[nH]nc(-c3ccncc3)c2c1)[C@@H]1CCN(CC(=O)N2CCN(c3ccc(-c4ncccn4)cc3)CC2)C1 | 1.95 °C | -1.51 °C | 0.12 °C | 1.66 °C | 1.44 °C | 13.1 °C | 3.82 °C | -0.46 °C
O=C(CCl)Nc1ccc(S(=O)(=O)c2ccc(NC(=O)CCl)cc2)cc1 | 1.36 °C | -1.5 °C | 0 °C | 0.55 °C | 0.48 °C | -1.61 °C | -0.12 °C | 0.36 °C
CC1(C)Cn2nc(-c3ccc(F)cn3)c(-c3ccnc4[nH]ncc34)c2CO1 | 2.43 °C | -1.54 °C | 0.09 °C | 9.16 °C | -1.21 °C | -0.48 °C | -0.55 °C | -1.54 °C
